Bead autofluor: compound fluorescence in toxin protease inhibitor counterscreen; compound autofluorescence counterscreen, microsphere flow cytometry; hits give high values; fluorescence intensity (test concentration not listed); 3.1% of 360,000 active; in the data active = fluorescence intensity above about 16000; inconclusive = no clear call, values can overlap the other calls
VHR inh abs: DUSP3 (human) phosphatase inhibition. P51452. inhibition, % at 13.3 µM. 0.52% of 290,000 active. AID 1654. recombinant VHR phosphatase, pNPP absorbance; in the data active = inhibition above about 50%
Target sequence (P51452 whole entry, looked up): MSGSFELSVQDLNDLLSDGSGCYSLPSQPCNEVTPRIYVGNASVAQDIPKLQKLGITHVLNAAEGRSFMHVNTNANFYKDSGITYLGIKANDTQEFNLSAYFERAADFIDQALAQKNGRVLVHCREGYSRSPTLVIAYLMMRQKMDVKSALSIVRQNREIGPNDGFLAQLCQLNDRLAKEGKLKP
MazEF act: MazEF (E. coli) toxin RNase activation | FAM/BHQ RNA-DNA oligo cleavage fluorescence, 5 h | 0.32% of 350,000 active | activation, % at 20 µM | P0AE70; in the data active = activation above about 50%
Target sequence (P0AE70 whole entry, looked up): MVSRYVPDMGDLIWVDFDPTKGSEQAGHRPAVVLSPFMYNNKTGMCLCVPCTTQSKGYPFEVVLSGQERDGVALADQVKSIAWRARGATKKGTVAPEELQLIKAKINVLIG
BoNT F protease: BoNT F light chain protease inhibition. 0.22% of 360,000 active. inhibition, % at 10 µM. AID 588497. Multiplex microsphere protease cleavage assay, flow cytometry; in the data active = inhibition above about 35%, passing the limit was not always enough; inconclusive = no clear call, values can overlap the other calls; also: plate controls were buffer without enzyme for full effect and enzyme alone for no effect
Anthrax LF prot: inhibitors of Bacillus anthracis lethal factor protease; P15917; multiplex microsphere protease cleavage assay, LF; inhibition, % at 10 µM; 0.12% of 360,000 active; AID 588501; also: plate controls were buffer without enzyme for full effect and enzyme alone for no effect
BoNT-A LC inh2: blocks Botulinum neurotoxin A light chain protease; AID 588499; inhibition, % at 10 µM; 0.17% of 360,000 active; multiplex microsphere protease substrate cleavage, flow cytometry; also: plate controls were buffer without enzyme for full effect and enzyme alone for no effect
Active calls of the source: *; ? = inconclusive; · = no result given; + = active, no number. Hits are enriched below; roughly 4% of the tested compounds scored in any of these assays. Rule as the data show it, unless noted: active = inhibition above about 30%; inconclusive = no clear call, values can overlap the other calls; inactive = below that.

SMILES	Bead autofluor	VHR inh abs	MazEF act	BoNT F protease	Anthrax LF prot	BoNT-A LC inh2
COc1ccc(NC(=O)c2oc3ccccc3c2NC(=O)c2ccc3c(c2)OCO3)cc1	22577*	-8	0	-2	-3	2
COC(=O)c1sccc1NC(=O)c1cc(C)on1	17750*	-2	2	-9	-1	?
COc1ccc(NC2C=CS(=O)(=O)C2)c(OC)c1 (centres undefined)	7287	18	6	-11	2	0
COc1ccc(CNC(=O)CCc2c[nH]c3ccccc23)cc1	4079	7	8	13	2	-2
COc1ccccc1N(C)S(=O)(=O)c1ccc(C)c(C(=O)NC(C)c2ccccn2)c1 (centres undefined)	·	·	2	·	·	·
O=C(NCc1ccncc1)c1ccc(Br)cc1	22240*	4	6	1	-1	1
O=S(=O)(c1cccc(S(=O)(=O)N2CCCC2)c1)c1cccc(S(=O)(=O)N2CCCC2)c1	21252*	-13	-4	-4	-3	?
CCCCCCCCOC(=O)c1ccc(N)cc1	4265	49	-7	-8	-5	-1
Cc1ccc2nc(C3CCN(C(=O)NCc4ccccc4)CC3)[nH]c2c1	17071*	32	2	-5	-5	-3
CC(C)(C)C(=O)Nc1nc(-c2ccc3c(c2)OCO3)cs1	3131	12	-5	-10	-2	0
Cc1nc2ccc(C(=O)OCc3ccccc3Br)cc2nc1C	5996	32	60*	-2	-3	0
CC1(C(=O)Nc2ccccc2)Cc2ccccc2C(=O)O1 (centres undefined)	4091	27	13	-2	0	0
CCN(CC)CCCNC(=O)c1ccc2c(Cl)c3c(nc2c1)CCCC3	1933	14	0	-7	2	0
Cc1nc(-c2cccnc2)sc1C(=O)Nc1cccc(C(F)(F)F)c1	22572*	41	2	-4	-5	?
COc1ccc(OP(=O)(Nc2ccccc2)Nc2ccccc2)cc1	17088*	10	6	14	-13	16
O=C(CCc1cn2ccccc2n1)NC1CCCc2c1cnn2-c1ccccc1F (centres undefined)	5426	50*	4	-1	-1	0
O=S(=O)(c1ccccc1C(F)(F)F)N1CCN(S(=O)(=O)c2ccccc2C(F)(F)F)CC1	22001*	21	-14	3	-3	1
Cc1ccc(C(=O)N(CN2CCCC2=O)c2ccccc2)cc1C	14958	43	5	2	0	3
CN1C(=O)C2C=CC1C1C(=O)N(c3ccccc3)C(=O)C21 (centres undefined)	21330*	-11	0	4	-7	2
Cc1cc(C)cc(NC(=O)C(Nc2ccccc2)c2ccccc2)c1 (centres undefined)	2619	5	-4	-3	-1	-1
CCCCCOc1ccc(C(=O)NCC2(c3ccccc3)CCOCC2)cc1	16606*	25	-6	-2	-6	-2
COc1cc(C)ccc1N(CCCN1C(=O)c2cccc3cccc(c23)C1=O)C(=O)c1cccs1	2136	10	1	-4	0	0
COC(=O)c1c(NC(=O)COC(=O)CCc2ccc(S(=O)(=O)N3CCOCC3)cc2)sc2c1CCC2	1924	-1	-31	7	1	1
O=C(Nc1ccccc1)N1CCSc2ccccc21	2541	-8	-2	1	-1	0
CNC(=O)c1sc(-c2cccnc2)nc1C	?	25	10	-20	-2	-1
SMILES	Bead autofluor	VHR inh abs	MazEF act	BoNT F protease	Anthrax LF prot	BoNT-A LC inh2
COc1cccc(-c2cc(C(F)(F)F)c3c(N)c(C#N)sc3n2)c1	·	41	·	·	·	·
Cc1ccc(C)c(OCCCN2CCCC2)c1	21161*	-12	7	0	0	-1
CSc1ccccc1NC(=O)c1ccco1	22329*	17	-4	0	0	0
CCCOc1ccccc1C1CC(=O)Nc2cc3c(cc21)OCCO3 (centres undefined)	4558	4	0	24	1	0
C=CCn1c(C)cc(C(=O)COC(=O)C2CC(=O)N(Cc3ccccc3)C2)c1C (centres undefined)	4358	-10	5	12	4	0
C=C(C)Cn1c(SCC(=O)O)nnc1-c1ccccc1	9791	-28	2	-9	-7	-1
O=C(Nc1ccc2c(c1)oc1ccccc12)c1ccncc1	16791*	17	5	-4	-3	-1
COc1cc(OC)c(OC)cc1/C=C(\C#N)C(=O)NCc1cccs1	5418	11	84*	6	-2	1
O=C(Cn1nc(Cl)nc1Cl)c1cc2ccccc2oc1=O	16246*	8	1	2	-2	1
CC1CN(O)C2CCc3c(no[n+]3[O-])C12O (centres undefined)	9901	-10	-2	-1	-2	0
O=C(Nc1cccc(O)c1)c1ccc(Br)cc1	21990*	-1	3	4	-7	3
C/C=C/C(=O)OCC(=O)Nc1ccc(OC)c(Cl)c1	9244	-7	-2	10	-1	1
CN(CC(O)COc1ccc(S(=O)(=O)N2CCOCC2)cc1)C1CCCCC1 (centres undefined)	?	7	7	5	-4	2
COc1ccccc1CC(=O)O/N=C(\N)c1ccccn1	6556	-3	0	-5	-11	-1
CC(C)(C)c1ccc(-c2nc3c(C#N)c(-c4ccc5c(c4)OCO5)ccn3n2)cc1	20531*	0	-7	-4	0	-1
O=C(NC1CCCCC1)N(CCO)Cc1cc2cc3c(cc2[nH]c1=O)OCCO3	10706	22	2	1	6	-2
COc1ccccc1CCNC(=O)C(=O)NCC1OCCN1S(=O)(=O)c1ccccc1 (centres undefined)	5909	33	5	1	2	0
Cc1ccc(C#N)c(SCc2cc3c(cc2Cl)OCO3)n1	8362	-1	59*	-3	-1	0
CCCCn1nc(NC(=O)c2cccs2)c2cc3ccccc3nc21	21346*	8	-3	4	1	3
CCCc1ccc(C(=O)N2CCN(c3ccccc3OCC)CC2)cc1	25022*	3	-5	-8	0	-3
CCCn1nc(NC(=O)C2CCCO2)c2cc3cc(C)ccc3nc21 (centres undefined)	21148*	23	-1	-2	-1	0
O=c1[nH]c2ccccc2n1C1=CCCC1	3703	14	-5	-21	-6	0
O=C1OC(c2ccc(Br)cc2)=N/C1=C\N1CCCCC1	6782	35	6	0	0	-1
C=CCc1cc(CN2CC(C)OC(C)C2)c(O)c(OC)c1 (centres undefined)	3843	·	5	-4	-2	0

Source: PubChem BioAssay (several laboratories)
